Columns and labels:
Format in all cases: functional
[1] = molecular target: Solute carrier family 2, facilitated glucose transporter member 1 (Homo sapiens) (UniProt P11166); assay: ST_JUDE_LEISH: Cytotoxicity at 2uM final concentration against transgenic Leishmania Mexicana promastigotes LmGLUT1 that are glucose transport deficient and complemented with the human glucose transporter GLUT1. Activity is measured by DNA content using SYBR green in vitro
[2] = molecular target: Hexose transporter 1 (Plasmodium falciparum) (UniProt O97467); assay: ST_JUDE_LEISH: Cytotoxicity at 2uM final concentration against transgenic Leishmania Mexicana promastigotes LmPfHT that are glucose transport deficient and complemented with the Plasmodium falciparum hexose transporter. Activity is measured by DNA content using SYBR green in vitro
[3] = molecular target: Glucose transporter (Leishmania mexicana) (UniProt O61059); assay: ST_JUDE_LEISH: Cytotoxicity at 2uM final concentration against transgenic Leishmania Mexicana promastigotes LmGT2 that are glucose transport deficient and complemented with the L. Mexicana glucose transporter 2. Activity is measured by DNA content using SYBR green in vitro

Sequence of Solute carrier family 2, facilitated glucose transporter member 1 (Homo sapiens) (P11166 whole entry): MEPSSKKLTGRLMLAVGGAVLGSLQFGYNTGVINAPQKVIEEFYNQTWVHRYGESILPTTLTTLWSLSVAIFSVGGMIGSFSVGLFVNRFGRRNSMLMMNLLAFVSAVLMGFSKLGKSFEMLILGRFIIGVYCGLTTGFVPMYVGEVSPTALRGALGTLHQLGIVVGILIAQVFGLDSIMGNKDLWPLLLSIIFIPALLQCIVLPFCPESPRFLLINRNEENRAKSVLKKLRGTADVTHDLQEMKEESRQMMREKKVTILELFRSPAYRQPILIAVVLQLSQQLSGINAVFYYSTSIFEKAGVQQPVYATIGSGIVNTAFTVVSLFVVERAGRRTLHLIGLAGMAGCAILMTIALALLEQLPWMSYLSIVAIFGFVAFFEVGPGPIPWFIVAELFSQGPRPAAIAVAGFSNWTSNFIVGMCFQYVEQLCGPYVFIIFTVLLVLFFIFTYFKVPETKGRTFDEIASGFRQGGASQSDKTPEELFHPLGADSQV

| Compound | inhibition [1] [%] | inhibition [2] [%] | inhibition [3] [%] |
| --- | --- | --- | --- |
| CC(C)(C)CNc1noc(-c2sccc2Br)n1 | -0.27 | -0.43 | -0.7 |
| Cc1nc(C)c(-c2ccc(Oc3cccc(OC(F)(F)F)c3)cc2)c(O)c1Cl | 2.22 | 2.75 | 2.84 |
| CC(C)c1cn2c3c(cc(C(=O)N[C@@H](Cc4ccccc4)[C@H](O)CNC4CCCCC4)cc13)N(C)S(=O)(=O)CC2 | -1.18 | -0.34 | -2.44 |
| COC[C@H]1CCCN1Cc1ccc(-c2ccc(-c3nc4ccccc4[nH]3)s2)cc1 | 2.15 | 1.84 | 1.25 |
| CN(Cc1ccc(C#N)cc1)C1CCN(c2cc(NC(=O)c3ccc(F)cc3)ccn2)CC1 | 1.28 | 2.79 | -1.93 |
| O=C(Nc1cccc(CN2CCCN(Cc3cccc(Cl)c3)CC2)c1)c1ccc(-c2ccccc2)cc1 | 4.82 | 4.23 | 0.66 |
| Cc1cc(C(=O)OCC(N)=O)c(C)n1-c1ccc(F)cc1 | -0.25 | 6.13 | 3.07 |
| NC1CCN(Cc2cccc(-c3ccc(-c4nc5cc(C(F)(F)F)ccc5[nH]4)cc3)c2)C1 (configuration not stated) | 0.52 | 5.22 | 2.71 |
| N#Cc1ccc2c(c1)CN(C1CCC(NC(=O)c3cc(-c4ccc(Cl)cc4)cs3)CC1)CCC2 (configuration not stated) | 3.29 | 0.21 | 1.7 |
| O=C(O[C@@H]1CN[C@H](C#Cc2cc3c(Nc4ccc5c(cnn5Cc5ccccc5)c4)ncnc3s2)C1)N1CCCC1 | -0.49 | 0.25 | -0.78 |
| C#CC[C@@H](NC(N)=O)C(=O)O | -0.51 | 1 | 0.41 |
| CCOC(=O)c1ccc2[nH]c(-c3ccc(C(=O)NCc4ccc(C(C)(C)C)cc4)cc3)nc2c1 | 4.63 | 2.27 | 1.02 |
| CC(=O)Nc1ccc(C(=O)Nc2cccc(-c3ccc(-c4nc5ccccc5[nH]4)s3)c2)cn1 | 4.38 | 1.07 | 5.88 |
| O=C(Nc1cccc(-c2ccc(-c3nc4cc(C(F)(F)F)ccc4[nH]3)s2)c1)c1c[nH]cn1 | 0.15 | -0.45 | 0.77 |
| O=S(=O)(c1ccc(OC(F)(F)F)cc1)C1CC2CCC(C1)N2S(=O)(=O)c1ccc(Cl)c(C(F)(F)F)c1 (configuration not stated) | 11.6 | 12.9 | 10.4 |
| N#Cc1cccc(NC(=O)NC2CCN(CCCCCNC(=O)C3CC3c3ccc(Cl)c(Cl)c3)CC2)c1 (configuration not stated) | 0.56 | 0.42 | 1.85 |
| Nc1nccc2ccc(-c3ccc(NC(=O)Nc4cc(C(F)(F)F)ccc4F)cc3)cc12 | 0.91 | 4.94 | -0.4 |

| Compound | inhibition [1] [%] | inhibition [2] [%] | inhibition [3] [%] |
| --- | --- | --- | --- |
| O=C(Nc1ccccc1O)c1ccc(Oc2cccc(C(=O)Nc3ccccc3O)c2)cc1 | 3.99 | 4.01 | 1.13 |
| CC(Nc1ccc2c(c1)CCC2)C(=O)Nc1cc(C(F)(F)F)ccc1N1CCOCC1 (configuration not stated) | 14.7 | 16.9 | 11.1 |
| COc1cc(OC)cc(-c2nc3ccc(OCCN(C)C)c(C#N)c3[nH]2)c1 | 0.95 | 4.09 | 2.21 |
| CN1CCC(Oc2ccc(Nc3nccc(NCC(O)c4ccccc4)n3)cc2Cl)CC1 (configuration not stated) | -2.84 | -3.54 | -6.09 |
| Cc1ccccc1N1CCN(c2ccc(C(=O)Nc3ccccc3)cn2)CC1 | 9.19 | 7.8 | 3.84 |
| CC(C)(C)c1ccc(CNC(=O)c2cc(CNC3CCNC3)ccc2O)cc1 (configuration not stated) | 1.88 | 0.79 | 0.53 |
| O=C(NCc1ccccc1)OC1CNCCC1c1ccc(C(O)Cc2ccccc2)cc1 (configuration not stated) | 1.68 | 1.62 | 2.32 |
| CC1CN(c2ccnc3ccc(Sc4ccc(Oc5ccccc5)cc4)cc23)CC(C)N1 (configuration not stated) | 0.07 | 2.41 | -0.77 |
| CCCCNc1c(C(=O)OCC)c(C)nc2c1[nH]c1ccccc12 | 3.19 | 4.14 | -0.65 |
| CCn1cc2c3c(cc(C(=O)N[C@@H](Cc4ccccc4)[C@H](O)CNC4CCOCC4)cc31)N(C)S(=O)(=O)CC2 | 0.41 | 0.29 | 4.85 |
| Cc1cc2nc(-c3ccc(/C=C/C(=O)NC4CCCCC4)cc3)[nH]c2cc1C | 0.61 | 1.82 | 1.51 |
| Cc1cc(=NN=Cc2ccccn2)c2cc(F)ccc2[nH]1 | 4.3 | 5.11 | 0.4 |
| CN(C)CCNCc1ccc(-c2ccc(-c3nc4cc(F)ccc4[nH]3)cc2)cc1 | 9.57 | 7.88 | 5.4 |
| Nc1nc(N)c(-c2ccccc2)c(=O)[nH]1 | 4.51 | 3.54 | 1.16 |
| Cc1cccc2nc(-c3ccc(-c4cccc(NC(=O)Nc5ccsc5)c4)cc3)[nH]c12 | 1.48 | 0.08 | -1.47 |
| Cc1ccc2[nH]c3ccccc3c(=O)c2c1 | 0.1 | 1.92 | 1.77 |
| CCN1CCN(Cc2ccc(NC(=O)c3cc4ccc5cccnc5c4[nH]3)cc2)CC1 | 17.2 | 15.9 | 11.4 |

Reference: ChEMBL document CHEMBL3433997, “St. Jude Leishmania screening dataset” (2016)
